{
  "source": "PubChem BioAssay (NCI)",
  "note": "Where “and” joins values, the source holds several entries; their conditions need not be identical. Equal entries are not always repeated. This is part of a sample that, as a whole, favours compounds with a hit. Of some 83,000 tested, about 20% had one in any assay.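 Activity criterion: percent growth below 10, measured after cells in 96-well plates were exposed to a single compound concentration for 48 hours.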 Unmarked numbers belong to inactive results. Calls of active or inactive are those of the source.",
  "data": [
    {"tested_on": "MDA-MB-468 breast", "assay": "NCI-60 one-dose screen, 48 h (100 = growth as untreated, 0 = no growth, -100 = all killed)", "details": "10 µM unless noted", "values": [
      {"smiles": "COc1cccc(NC(=O)c2sc3nc(C)c(C(O)c4ccccc4)cc3c2N)c1", "note": "(configuration not stated)", "growth": "14.3%"},
      {"smiles": "Cc1ccn2cc(Cc3cc(=O)oc4c3ccc3ccccc34)c(=O)nc2c1", "growth": "117%"},
      {"smiles": "O=C(Nc1cccc(Oc2nnc(Cl)c3ccccc23)c1)Nc1ccc(Cl)c(C(F)(F)F)c1", "growth": "-44.8% (active)"},
      {"smiles": "CNC(=O)c1cc(Oc2ccc3c(c2)sc2nc(-c4ccc(NC(=O)Nc5ccc(Cl)c(C(F)(F)F)c5)cc4)cn23)ccn1", "growth": "93.9%"},
      {"smiles": "O=[N+]([O-])c1ccc([I+]c2ccccc2)cc1", "growth": "-5.9% (active)"},
      {"smiles": "CCCCc1nc2c(N)nc3ccccc3c2n1Cc1cccc(CN)c1", "growth": "27.3%"},
      {"smiles": "O=c1oc2ccc(-c3ccc(F)cc3F)cc2c(=O)n1-c1ccc(F)c(F)c1", "growth": "-10.8% (active)"},
      {"smiles": "O=C(Nc1ccc(-n2cc(-c3ccncc3)c(-c3ccc(Cl)c(O)c3)n2)cc1)c1cc(Cl)cc(Cl)c1", "growth": "57.6%"},
      {"smiles": "CCOC(=O)c1cc2c(n1Cc1cc(OC)cc(OC)c1)-c1oncc1CC2", "growth": "-14.1% (active)"},
      {"smiles": "C/C=C(\\C)C(C(=O)NC1CCCCC1)N(C(=O)C1CCc2cc(F)ccc2O1)c1ccc([N+](=O)[O-])cc1", "note": "(configuration not stated)", "growth": "85.6%"},
      {"smiles": "CC(C)(C)n1cc(-c2ccnc(NCCCNS(=O)(=O)c3cccc(F)c3)n2)c(-c2ccc(Cl)c(O)c2)n1", "growth": "104%"},
      {"smiles": "O=c1c2ccccc2sc2c(NCCN3CCOCC3)nc3ccccc3c12", "growth": "59.4%"},
      {"smiles": "CCCOc1cc2ccccc2cc1C(=O)Nc1nc(N)c2c(ccc3nccc32)[nH]1", "growth": "-64.7% (active)"},
      {"smiles": "Clc1ccc2c(NC3CCC(NC4CCCCC4)CC3)ccnc2c1", "note": "(configuration not stated)", "growth": "-7.22% (active)"},
      {"smiles": "[2H]C([2H])([2H])Oc1ccc(F)cc1/C=C/C(=O)/C=C(O)/C=C/c1cc(F)ccc1OC([2H])([2H])[2H]", "growth": "91.6%"},
      {"smiles": "CN(C[C@@H]1COCCO1)S(=O)(=O)Nc1ccc2ccc3ncc(-c4cnn(C)c4)cc3c(=O)c2c1", "growth": "49.9%"},
      {"smiles": "COc1cc(-c2ccc(N=Nc3c(O)c(C(=O)Nc4ccccc4OC)cc4ccccc34)c(OC)c2)ccc1N=Nc1c(O)c(C(=O)Nc2ccccc2OC)cc2ccccc12", "growth": "95%"},
      {"smiles": "CNC(=O)c1cc(Oc2ccc3c(c2)sc2nc(-c4cc(OC)c(OC)c(OC)c4)cn23)ccn1", "growth": "4.35% (active)"},
      {"smiles": "COc1cnc2c(c1)C(=O)c1c-2n(CCCNC(C)C)c(=O)c2cc(Cl)ccc12", "growth": "17.7%"},
      {"smiles": "C=CC(=O)N[C@@H](/C=C/C(=O)OCC)Cc1ccc(-c2cc(Cl)cc(Cl)c2)cc1", "growth": "1.83% (active)"},
      {"smiles": "Cn1c(C(N)=O)cc2c1-c1nc(NC3CCCCC3)ncc1CCC2", "growth": "93.7%"},
      {"smiles": "CC[N+](CC)=c1sc2c(s1)C(c1ccc(Cl)cc1)Oc1ccc(Cl)cc1-2", "note": "(configuration not stated)", "growth": "-4.17% (active)"},
      {"smiles": "C=C(C)[C@@H]1CC[C@]2(C)[C@H](CC[C@@H]3[C@@H]([C@@](C)(O)CCC=C(C)C)CC[C@]32C)[C@@]1(C)CCC(=O)O", "growth": "8.85% [100 µM] (active)"},
      {"smiles": "CC1=CC(O)C2CC1C2(C)C", "note": "(configuration not stated)", "growth": "105% and 100%"},
      {"smiles": "C1CCC(C(CC2CCCCN2)C2CCCCC2)CC1", "note": "(configuration not stated)", "growth": "-90.1% (active)"},
      {"smiles": "C#Cc1nc(Nc2cc(C)[nH]n2)c2ccccc2n1", "growth": "-23.2% (active)"},
      {"smiles": "COc1ccc(C2Nc3c(c(C(C)(C)C)nn3-c3ccccc3)C(=O)CS2)cc1", "note": "(configuration not stated)", "growth": "112%"},
      {"smiles": "COc1ccc(C2(Cl)c3ccccc3N(c3ccccc3)c3ccccc32)cc1", "growth": "-32.7% (active)"},
      {"smiles": "COc1ccc(-c2nc3c(N)c(CO)cnc3s2)cc1", "growth": "57.6%"},
      {"smiles": "COc1cc(/C=C2\\COc3ccc(O)c(O)c3C2=O)cc(OC)c1", "growth": "-0.854% (active)"},
      {"smiles": "CSc1nnc(C2=CC(=O)c3ccccc3C2=O)n1-c1ccccc1", "growth": "82.6%"},
      {"smiles": "CC[C@@]1(OC(=O)CN(C)C)C(=O)OCc2c1cc1n(c2=O)Cc2cc3c(N)cccc3nc2-1", "growth": "-66.4% (active)"},
      {"smiles": "COc1ccc(-c2nc(C#N)c(NCC(c3ccco3)N3CCCC3)o2)cc1", "note": "(configuration not stated)", "growth": "49.2%"},
      {"smiles": "Cn1cc(-c2csc(-c3cn(CCN)c4ccc(F)cc34)n2)c2cccnc21", "growth": "20.2%"},
      {"smiles": "CSc1nc2c(c(=O)[nH]1)C1(C(=O)Nc3ccccc31)c1c(nc(SC)[nH]c1=O)N2", "growth": "93.1%"},
      {"smiles": "Nc1nc(Nc2ccc(OCc3cccc(F)c3)cc2)c2c(n1)[nH]c1ccc(O)cc12", "growth": "-17.2% (active)"},
      {"smiles": "C=C1C(=O)O[C@H]2[C@H]1CC/C(COC(=O)NCc1ccc(Cn3c(=O)sn(CCCC)c3=O)cc1)=C\\CC[C@@]1(C)O[C@@H]21", "growth": "12.2%"}
    ]}
  ]
}
